# Compounds with a hit are over-represented: about 4.8% of the library has one in this group of screens.
# ATXN viability – reduces viability in counter-screen for ATXN expression inhibitors. S2 cells (HEK-293 line with an ATXN2-luciferase reporter) viability, CellTiter-Fluor protease fluorescence, 24 h. Potency, µM (highest dose often 56.7 µM), usual class: cytotoxic. 400,000 compounds, 0.49% hits; further: potency means the concentration at half of the fitted maximal effect; nearly all actives have a fitted effect of over 40% in size
# HepG2 tox – HepG2 cytotoxicity, counter-screen for TGF-b inhibitors; Potency, µM (series often up to 46.1 µM), inactives show top-dose activity change, negative = cytotoxicity, actives largely listed as cytotoxic; HepG2 CAGA-GFP viability, ATP luminescence, 18 h; 410,000 compounds, 0.76% hits; further: potency means the concentration at half of the fitted maximal effect
#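 CellTiter-Glo luminescence gave cytotoxicity after 18 hours at 37 degrees C. The cells were HepG2 CAGA-GFP in 1% FBS DMEM, stimulated with 500 pg/mL TGF-beta after compound addition. %Activity was normalised to no-cell wells (complete cell-killing) and DMSO (no toxicity), and curves were fitted and classified.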
# ATXN2 expr inh – reduces ATXN2 reporter expression in HEK-293 cells | HEK-293 ATXN2-luciferase reporter, luminescence, 24 h | Potency, µM (highest dose often 57 µM), without a hit: at the top dose activity change, negative = inhibition, usual class: inhibitors | 360,000 compounds, 0.72% hits; further: potency means the concentration at half of the fitted maximal effect; on the % scale 0 is the no-effect control and ±100 the full control effect; nearly all actives have a fitted effect of over 55% in size
#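 qHTS (up to 57 uM final) was run with 24 h compound exposure of reporter cells at 37 °C. Each well was multiplexed: SteadyGlo luminescence measured ATXN2-luciferase expression after a fluorogenic Gly-Phe-AFC viability readout (25 uM final).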
# DRD3 agonist – activates the human D3 dopamine receptor; D3R DiscoveRx beta-arrestin cells, luminescence, 90 min; 410,000 compounds, 0.58% hits; P35462; AID 652048; max activation, %; in the data active means max activation above about 30%; further: 0% is about no effect
# Target sequence (P35462 whole entry, looked up): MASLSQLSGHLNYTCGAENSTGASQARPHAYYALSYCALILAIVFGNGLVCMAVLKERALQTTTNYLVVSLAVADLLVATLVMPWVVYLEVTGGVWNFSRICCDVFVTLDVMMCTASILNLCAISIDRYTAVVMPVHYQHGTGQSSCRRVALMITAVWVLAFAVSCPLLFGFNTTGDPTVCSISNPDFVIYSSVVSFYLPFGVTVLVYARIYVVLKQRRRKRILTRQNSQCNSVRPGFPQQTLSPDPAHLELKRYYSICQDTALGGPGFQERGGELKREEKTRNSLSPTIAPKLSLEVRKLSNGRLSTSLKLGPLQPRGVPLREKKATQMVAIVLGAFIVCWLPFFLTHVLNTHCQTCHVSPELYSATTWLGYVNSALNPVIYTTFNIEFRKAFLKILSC
#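 Agonist mode: compounds and dopamine controls were applied to plated cells for 90 min at 37 degrees C after an overnight attachment at 1500 cells/well. Luminescent read-out followed 30 - 60 minutes at room temperature with DiscoveRx detection reagent.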
# D3 antag – blocks the human D3 dopamine receptor; 360,000 compounds, 2.5% hits; D3R cells, DiscoveRx beta-arrestin luminescence, antagonist mode; hits give low values; P35462; max response, negative = inhibition, %; in the data active means max response below about -50%; inconclusive means no clear call, values can overlap the other calls; further: on the % scale 0 is the no-effect control and ±100 the full control effect
#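 Cells expressing the human receptor were seeded at 1500 cells/well, incubated overnight at 37 degrees C in 5% CO2, then exposed to library compounds with dopamine controls for 90 minutes at 37 degrees C before luminescent detection.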
# TGFb SMAD3 inh – blocks TGF-b signaling. HepG2 CAGA-GFP TGF-b/SMAD3 reporter, GFP fluorescence, 18 h; TGF-beta stimulated, 500 pg/mL final. Potency, µM (doses to about 46.1 µM), without a hit: at the top dose activity, negative = inhibition, actives largely listed as inhibitors. 410,000 compounds, 1.2% hits. AID 588855; further: potency means the concentration at half of the fitted maximal effect; on the % scale 0 is the no-effect control and ±100 the full control effect; nearly all actives have a fitted effect of over 65% in size
#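 HEPG2 CAGA-GFP, 1000 cells/well; 2 h settle, 37 C; cpd via pin tool; TGF-b 500 pg/mL final; 18 h, 37 C; GFP imaging ex488/em500-530; %Activity normalised to -TGF-b and +DMSO controls; CRC fit, curve class.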
# An asterisk follows results filed as active; i = inactive; ? = inconclusive; . = no result shown; ! = not active in a repeat. Unless noted, the call rests on the fitted dose curve; in most records, active means well fitted curve in the direction sought with a large enough effect; inconclusive means small, poorly fitted or top-dose-only effect, or another doubt; inactive means no such curve, though single readings can be large; an effect the other way counts as inactive or inconclusive.
SMILES,ATXN viability,HepG2 tox,ATXN2 expr inh,DRD3 agonist,D3 antag,TGFb SMAD3 inh
CCOC(=O)c1c(NC(C)=O)sc2c1CCC(C=NCCCN(CC)CC)=C2Sc1ccccc1,.,-13%,?,2,-66*,1%
CCOC(=O)C1CCCN(Cc2nc(N)nc(Nc3ccccc3)n2)C1 (configuration not stated),i,-20%,-6%,-23,-60*,14%
O=C(CNC1CCCC1)Nc1ccc(S(=O)(=O)N2CCCCC2)cc1,i,-23%,-11%,-12,0,1%
CCOC(=O)c1ccccc1NC(=O)Cn1c(=O)n(Cc2nc(-c3ccccc3)no2)c(=O)c2ccccc21,i,9%,4%,-13,.,15%
CCCn1c(=O)c(C(=O)Nc2ccccc2C(=O)OCC)c(O)c2ccccc21,i,-4%,3%,37*,28,-13%
S=C(SSC(=S)N1CCOCC1)N1CCOCC1,?,0.71µM*,?,-2,-23,0.56µM*
NC[C@@H]1O[C@H](C23CC4CC(CC(C4)C2)C3)Cc2c1ccc(O)c2O,.,-56%,?,88*,31,-21%
CCOc1ccc(-c2cc(C(=O)NCc3ccccc3Cl)c3ccccc3n2)cc1,i,-1%,13%,-1,.,-13%
CCNC(=O)C1CCCN(Cc2ccc(C(=O)OCC)cc2)CC1 (configuration not stated),i,7%,6%,-8,0,-13%
Cc1onc(-c2c(Cl)cccc2Cl)c1C(=O)c1c[nH]c(C(=O)NCCCN2CCOCC2)c1,i,9%,-6%,-1,-54*,2%
COc1ccccc1Nc1c2c(nc3ccccc13)CCC2,?,-27%,?,-3,0,18µM*
CCC(C)C(NC(=O)OC(C)(C)C)C(=O)NC1COC2CC(n3ccc(NC(C)=O)nc3=O)OC12 (configuration not stated),.,5%,.,.,.,-6%
Cc1cc2n(n1)CCC(=O)N2Cc1ccc(C(=O)Nc2ccc(Br)c(C)c2)cc1,i,-36%,-22%,10,.,?
Cc1nn(-c2ccccc2)c2c1N(CCCC(=O)NC(C)c1ccccc1)C(=O)CS2 (configuration not stated),?,-16%,-24%,-10,.,?
COc1cccc(-c2csc(-c3c(N)c(C(=O)c4ccccc4)n4ccccc34)n2)c1,i,1%,7%,-14,.,0%
CCN(CC)S(=O)(=O)c1ccc2c(c1)N(CC(=O)N1CCN(c3cccc(C)c3C)CC1)C(=O)CO2,?,-9%,-36%,10,.,?
O=C(C[C@@H]1C/C=C/CC[C@H](Cc2ccc(F)cc2)C(=O)OC[C@@H](Cc2ccccc2)NC1=O)N[C@H](CO)Cc1ccccc1,13µM*,-104%,11µM*,-24,-28,?
COc1cnc(-c2ccccn2)nc1N(C)c1ccccc1,i,-136%,0%,-22,-68*,?
Cc1ccc(O)c(-c2cc(-c3cccc(F)c3)n[nH]2)c1,i,-84%,29%,-1,25,22µM*
COc1cc(CN2CCCC(C(=O)N3CCc4ccccc4C3)C2)cc(OC)c1OC (configuration not stated),i,-14%,-9%,-17,-70*,-13%
CCc1nc2ccc(C(=O)Nc3cccc(NS(C)(=O)=O)c3)cn2c1N(CC)Cc1cccc(Br)c1,?,-73%,28µM*,-12,0,?
Oc1ccc(NCc2ccc(OCc3ccccc3)cc2)cc1,?,10µM*!,?,3,-16,16µM*
Fc1cccc(CN2CCC(Cc3ccccc3)CC2)c1,?,-1%,.,-5,-53*,7%
CCN(CC)CCNC(C(=O)Nc1cccc(C(C)=O)c1)c1ccccc1 (configuration not stated),i,13µM*,-6%,-22,-15,-29%
CCOC(=O)N1CCN(C(=O)c2ccc3c(=O)n(-c4ccc(OC)cc4)c(=S)[nH]c3c2)CC1,i,-17%,-8%,-2,-2,1%
SMILES,ATXN viability,HepG2 tox,ATXN2 expr inh,DRD3 agonist,D3 antag,TGFb SMAD3 inh
Cc1ccc(NC(=O)CC2Nc3cc(C)c(C)cc3NC2=O)c(C)c1 (configuration not stated),i,-8%,31%,-4,.,-3%
Cc1ccc(Cl)cc1N1CCN(C(=O)c2ccc(C)c(-n3c(C)nc4cccnc43)c2)CC1,.,-48%,.,-7,.,?
COc1ccccc1C1CCN(Cc2ccc(Cl)cc2Cl)CC1,i,-3%,-3%,-18,-96*,34%
C=C1C(=O)C=C2CN(C(=O)c3ccccc3)[C@@](Cc3ccc(F)cc3)(C(=O)OC)[C@@H]12,4.5µM*,3.2µM*,3.2µM*,-31,-99*,1.8µM*
Cc1ccc(C(=O)Cn2c(=N)n(CCN3CCOCC3)c3ccccc32)cc1,i,-27%,0%,-8,-10,-20%
CC1(C(=O)NC2CCN(Cc3ccccc3)CC2)CCN1Cc1ccc(OC(F)(F)F)cc1 (configuration not stated),?,-34%,0%,-13,-65*,?
Cc1cccc(C(=O)N2CCCC(Nc3ccc(F)c(F)c3)C2)n1 (configuration not stated),i,7.1µM*,-1%,-6,-20,-14%
COc1ccccc1C(=O)Oc1c(Sc2ccccc2)c(C)nn1C(C)(C)C,i,-101%,-7%,-16,.,?
O=[N+]([O-])c1ccc(/C=[N+](\[O-])[C@@H]2CCCC[C@@H]2/[N+]([O-])=C/c2ccc([N+](=O)[O-])o2)o1,.,-53%,?,-3,?,7.1µM*
O=C(C[n+]1cc(Br)cc(Br)c1)c1ccc2c(c1)CCCC2,.,1%,.,.,.,-13%
CCOc1ccc(C(=O)Nc2ccc(C(=O)OCc3cc(=O)n4nc(CC)sc4n3)cc2)cc1,.,0%,.,7,.,4%
O=C(CN1CCN(c2ccccn2)CC1)Nc1ccc(Cl)c(C(F)(F)F)c1,i,30%,-11%,3,-66*,8%
COc1ccc(C(CCN(Cc2ccc(OC)c(OC)c2)C(C)=O)c2ccccc2)cc1 (configuration not stated),?,-24%,.,2,-7,-8%
COc1ccc([N+](=O)[O-])cc1/C=N/NC(=O)CNC(=O)c1cccc(F)c1,i,-2%,-23%,-30,-117*,-4%
Cc1cc(F)ccc1S(=O)(=O)Nc1ccc2c(c1)CCCN2C(=O)c1cccs1,.,-38%,?,1,.,16µM*
O=C(C(O)c1ccc(Br)cc1)N1CCC(Nc2ccc3[nH]ncc3c2)CC1 (configuration not stated),i,-4%,3%,-7,-81*,-1%

# Assay outcomes deposited in PubChem by National Center for Advancing Translational Sciences (NCATS).
